Data reported in PubChem BioAssay AID1159580 (chemical genetic matrix, 2015).
Values joined by “and” are separate entries in the source; they are usually repeats but may differ in a detail not shown here. Equal values may be shown once. In all, about 5,500 compounds went through this assay and about 2,000 (36%) were called active. Inconclusive results (about 18%) are left out. Rule as the data show it: active = normalized growth mostly below about 0.91 (no sharp cut-off); inconclusive = no clear call, values can overlap the other calls; inactive = mostly above about 0.92. Some of the results follow.

Experiment: chemical genetic growth profiling, strain panel (AID 1159580);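 also: tested at 20 µM; growth read once vehicle control cultures reached saturation at 30 °C; 1 = growth at the plate median or of vehicle wells; lower values mean less growth of the strain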
Details: S. cerevisiae deletion strains, growth OD

Measured: normalized growth

C[C@@H](CO)NC(=O)C1C=C2c3cccc4[nH]cc(c34)C[C@H]2N(C)C1 (stereo partly specified)
inactive: locus YAL013W, strain DEP1, active compounds read low 1.02 | locus YAL021C, strain ccr4, active compounds read low 1.01 | locus YAL026C, strain drs2, active compounds read low 0.989 | locus YAL030W, strain snc1, active compounds read low 1.03 | locus YBL061C, strain skt5, active compounds read low 1.02 | locus YBR009C, strain hhf1, active compounds read low 0.979 | locus YBR021W, strain FUR4, active compounds read low 0.963 | locus YBR023C, strain chs3, active compounds read low 1.01 | locus YBR171W, strain sec66, active compounds read low 1.02 | locus YBR229C, strain ROT2, active compounds read low 0.997 | locus YBR231C, strain swc5, active compounds read low 1.02 | locus YBR279W, strain paf1, active compounds read low 1 | locus YCL011C, strain gbp2, active compounds read low 0.991 | locus YCL016C, strain dcc1, active compounds read low 0.955 | locus YCL029C, strain bik1, active compounds read low 0.986 | locus YCL069W, strain vba3, active compounds read low 1.01 | locus YCR088W, strain abp1, active compounds read low 1.01 | locus YDL005C, strain med2, active compounds read low 1.02 | locus YDL035C, strain GPR1, active compounds read low 1.03 | locus YDL040C, strain nat1, active compounds read low 1.01 | locus YDL074C, strain BRE1, active compounds read low 1.08 | locus YDL101C, strain DUN1, active compounds read low 0.996 | locus YDL134C, strain PPH21, active compounds read low 0.995 | locus YDL185W, strain tfp1, active compounds read low 0.983 | locus YDL192W, strain arf1, active compounds read low 0.994 | locus YDR001C, strain nth1, active compounds read low 1 | locus YDR069C, strain doa4, active compounds read low 1.04 | locus YDR101C, strain arx1, active compounds read low 0.997 | locus YDR137W, strain rgp1, active compounds read low 0.984 | locus YDR150W, strain NUM1, active compounds read low 0.987 | locus YDR159W, strain sac3, active compounds read low 0.937 | locus YDR162C, strain NBP2, active compounds read low 1.02 | locus YDR195W, strain ref2 1.01 | locus YDR297W, strain sur2, active compounds read low 1.03 | locus YDR318W, strain mcm21, active compounds read low 0.994 | locus YDR334W, strain swr1, active compounds read low 1 | locus YDR335W, strain msn5, active compounds read low 1.01 | locus YDR388W, active compounds read low 0.998 | locus YDR392W, strain spt3, active compounds read low 0.942 | locus YDR502C, strain sam2, active compounds read low 0.996 | locus YEL003W, strain gim4, active compounds read low 1.03 | locus YEL037C, strain rad23, active compounds read low 1.01 | locus YEL061C, strain CIN8 (second series), active compounds read low 1 | locus YEL061C, strain CIN8, active compounds read low 1.01 | locus YER015W, strain faa2, active compounds read low 1.01 | locus YER016W, strain bim1, active compounds read low 0.994 | locus YER110C, active compounds read low 0.99 | locus YER111C, strain swi4, active compounds read low 1 | locus YER155C, strain BEM2 (second series), active compounds read low 1.08 | locus YER155C, strain BEM2, active compounds read low 1 | locus YER167W, strain BCK2, active compounds read low 0.99 | locus YFR010W, strain ubp6, active compounds read low 1.01 | locus YGL078C, strain dbp3, active compounds read low 0.995 | locus YGL086W, strain mad1, active compounds read low 0.987 | locus YGL167C, strain pmr1, active compounds read low 1.03 | locus YGL173C, strain kem1, active compounds read low 1.04 | locus YGL227W, strain vid30, active compounds read low 1.01 | locus YGL240W, strain doc1, active compounds read low 1.04 | locus YGL248W, strain PDE1, active compounds read low 0.993 | locus YGL253W, strain hxk2, active compounds read low 0.985 | locus YGR078C, strain PAC10, active compounds read low 1.03 | locus YGR135W, strain pre9, active compounds read low 1.01 | locus YGR229C, strain SMI1, active compounds read low 1.06 | locus YGR252W, strain gcn5, active compounds read low 0.977 | locus YHR013C, strain ard1, active compounds read low 1 | locus YHR027C, strain rpn1, active compounds read low 1.01 | locus YHR030C, strain SLT2, active compounds read low 0.991 and 1.04 | locus YHR079C, strain IRE1 (second series), active compounds read low 0.991 | locus YHR079C, strain IRE1, active compounds read low 1.04 | locus YHR094C, strain hxt1, active compounds read low 0.991 | locus YHR129C, strain ARP1, active compounds read low 0.999 | locus YHR142W, strain chs7, active compounds read low 0.99 | locus YHR200W, strain rpn10, active compounds read low 0.988 | locus YIL066C, strain RNR3, active compounds read low 1 | locus YIL073C, strain SPO22, active compounds read low 0.949 | locus YIL125W, strain kgd1, active compounds read low 0.99 | locus YIR030C, strain dcg1, active compounds read low 0.994 | locus YJL092W, strain hpr5, active compounds read low 1.03 | locus YJL095W, strain BCK1 (second series), active compounds read low 1.03 | locus YJL095W, strain BCK1, active compounds read low 1.05 and 1.04 | locus YJL115W, strain asf1, active compounds read low 1.01 | locus YJL129C, strain trk1, active compounds read low 1.02 | locus YJL134W, strain LCB3, active compounds read low 0.997 | locus YJL154C, strain vps35, active compounds read low 1.01 | locus YJL164C, strain tpk1, active compounds read low 0.989 | locus YJL166W, strain qcr8, active compounds read low 1.03 | locus YJL168C, strain set2, active compounds read low 0.998 | locus YJL187C, strain SWE1 (second series), active compounds read low 1 | locus YJL187C, strain SWE1, active compounds read low 1.02 | locus YJR043C, strain POL32, active compounds read low 0.995 | locus YJR066W, strain TOR1, active compounds read low 1.01
